In the supplement of paper PMC11732987, “Enantioselective OTUD7B fragment discovery through chemoproteomics screening and high-throughput optimisation” (Communications Chemistry, 2025):

Assays:
Experiment in all cases: log2 ratio of Biotin-Ahx-Ub-VS probe labelling (fragment/DMSO); higher = less target engagement (more negative = stronger competition), active = hit call of the paper (q ≤ 0.05, log2 ratio ≤ -1)
Conditions in all cases: compound concentration: 200 uM; treatment time: 3 h
USP34 = USP34 (UniProt Q70CQ2)
USP34, sequence (Q70CQ2 whole entry, the tested form may be a part): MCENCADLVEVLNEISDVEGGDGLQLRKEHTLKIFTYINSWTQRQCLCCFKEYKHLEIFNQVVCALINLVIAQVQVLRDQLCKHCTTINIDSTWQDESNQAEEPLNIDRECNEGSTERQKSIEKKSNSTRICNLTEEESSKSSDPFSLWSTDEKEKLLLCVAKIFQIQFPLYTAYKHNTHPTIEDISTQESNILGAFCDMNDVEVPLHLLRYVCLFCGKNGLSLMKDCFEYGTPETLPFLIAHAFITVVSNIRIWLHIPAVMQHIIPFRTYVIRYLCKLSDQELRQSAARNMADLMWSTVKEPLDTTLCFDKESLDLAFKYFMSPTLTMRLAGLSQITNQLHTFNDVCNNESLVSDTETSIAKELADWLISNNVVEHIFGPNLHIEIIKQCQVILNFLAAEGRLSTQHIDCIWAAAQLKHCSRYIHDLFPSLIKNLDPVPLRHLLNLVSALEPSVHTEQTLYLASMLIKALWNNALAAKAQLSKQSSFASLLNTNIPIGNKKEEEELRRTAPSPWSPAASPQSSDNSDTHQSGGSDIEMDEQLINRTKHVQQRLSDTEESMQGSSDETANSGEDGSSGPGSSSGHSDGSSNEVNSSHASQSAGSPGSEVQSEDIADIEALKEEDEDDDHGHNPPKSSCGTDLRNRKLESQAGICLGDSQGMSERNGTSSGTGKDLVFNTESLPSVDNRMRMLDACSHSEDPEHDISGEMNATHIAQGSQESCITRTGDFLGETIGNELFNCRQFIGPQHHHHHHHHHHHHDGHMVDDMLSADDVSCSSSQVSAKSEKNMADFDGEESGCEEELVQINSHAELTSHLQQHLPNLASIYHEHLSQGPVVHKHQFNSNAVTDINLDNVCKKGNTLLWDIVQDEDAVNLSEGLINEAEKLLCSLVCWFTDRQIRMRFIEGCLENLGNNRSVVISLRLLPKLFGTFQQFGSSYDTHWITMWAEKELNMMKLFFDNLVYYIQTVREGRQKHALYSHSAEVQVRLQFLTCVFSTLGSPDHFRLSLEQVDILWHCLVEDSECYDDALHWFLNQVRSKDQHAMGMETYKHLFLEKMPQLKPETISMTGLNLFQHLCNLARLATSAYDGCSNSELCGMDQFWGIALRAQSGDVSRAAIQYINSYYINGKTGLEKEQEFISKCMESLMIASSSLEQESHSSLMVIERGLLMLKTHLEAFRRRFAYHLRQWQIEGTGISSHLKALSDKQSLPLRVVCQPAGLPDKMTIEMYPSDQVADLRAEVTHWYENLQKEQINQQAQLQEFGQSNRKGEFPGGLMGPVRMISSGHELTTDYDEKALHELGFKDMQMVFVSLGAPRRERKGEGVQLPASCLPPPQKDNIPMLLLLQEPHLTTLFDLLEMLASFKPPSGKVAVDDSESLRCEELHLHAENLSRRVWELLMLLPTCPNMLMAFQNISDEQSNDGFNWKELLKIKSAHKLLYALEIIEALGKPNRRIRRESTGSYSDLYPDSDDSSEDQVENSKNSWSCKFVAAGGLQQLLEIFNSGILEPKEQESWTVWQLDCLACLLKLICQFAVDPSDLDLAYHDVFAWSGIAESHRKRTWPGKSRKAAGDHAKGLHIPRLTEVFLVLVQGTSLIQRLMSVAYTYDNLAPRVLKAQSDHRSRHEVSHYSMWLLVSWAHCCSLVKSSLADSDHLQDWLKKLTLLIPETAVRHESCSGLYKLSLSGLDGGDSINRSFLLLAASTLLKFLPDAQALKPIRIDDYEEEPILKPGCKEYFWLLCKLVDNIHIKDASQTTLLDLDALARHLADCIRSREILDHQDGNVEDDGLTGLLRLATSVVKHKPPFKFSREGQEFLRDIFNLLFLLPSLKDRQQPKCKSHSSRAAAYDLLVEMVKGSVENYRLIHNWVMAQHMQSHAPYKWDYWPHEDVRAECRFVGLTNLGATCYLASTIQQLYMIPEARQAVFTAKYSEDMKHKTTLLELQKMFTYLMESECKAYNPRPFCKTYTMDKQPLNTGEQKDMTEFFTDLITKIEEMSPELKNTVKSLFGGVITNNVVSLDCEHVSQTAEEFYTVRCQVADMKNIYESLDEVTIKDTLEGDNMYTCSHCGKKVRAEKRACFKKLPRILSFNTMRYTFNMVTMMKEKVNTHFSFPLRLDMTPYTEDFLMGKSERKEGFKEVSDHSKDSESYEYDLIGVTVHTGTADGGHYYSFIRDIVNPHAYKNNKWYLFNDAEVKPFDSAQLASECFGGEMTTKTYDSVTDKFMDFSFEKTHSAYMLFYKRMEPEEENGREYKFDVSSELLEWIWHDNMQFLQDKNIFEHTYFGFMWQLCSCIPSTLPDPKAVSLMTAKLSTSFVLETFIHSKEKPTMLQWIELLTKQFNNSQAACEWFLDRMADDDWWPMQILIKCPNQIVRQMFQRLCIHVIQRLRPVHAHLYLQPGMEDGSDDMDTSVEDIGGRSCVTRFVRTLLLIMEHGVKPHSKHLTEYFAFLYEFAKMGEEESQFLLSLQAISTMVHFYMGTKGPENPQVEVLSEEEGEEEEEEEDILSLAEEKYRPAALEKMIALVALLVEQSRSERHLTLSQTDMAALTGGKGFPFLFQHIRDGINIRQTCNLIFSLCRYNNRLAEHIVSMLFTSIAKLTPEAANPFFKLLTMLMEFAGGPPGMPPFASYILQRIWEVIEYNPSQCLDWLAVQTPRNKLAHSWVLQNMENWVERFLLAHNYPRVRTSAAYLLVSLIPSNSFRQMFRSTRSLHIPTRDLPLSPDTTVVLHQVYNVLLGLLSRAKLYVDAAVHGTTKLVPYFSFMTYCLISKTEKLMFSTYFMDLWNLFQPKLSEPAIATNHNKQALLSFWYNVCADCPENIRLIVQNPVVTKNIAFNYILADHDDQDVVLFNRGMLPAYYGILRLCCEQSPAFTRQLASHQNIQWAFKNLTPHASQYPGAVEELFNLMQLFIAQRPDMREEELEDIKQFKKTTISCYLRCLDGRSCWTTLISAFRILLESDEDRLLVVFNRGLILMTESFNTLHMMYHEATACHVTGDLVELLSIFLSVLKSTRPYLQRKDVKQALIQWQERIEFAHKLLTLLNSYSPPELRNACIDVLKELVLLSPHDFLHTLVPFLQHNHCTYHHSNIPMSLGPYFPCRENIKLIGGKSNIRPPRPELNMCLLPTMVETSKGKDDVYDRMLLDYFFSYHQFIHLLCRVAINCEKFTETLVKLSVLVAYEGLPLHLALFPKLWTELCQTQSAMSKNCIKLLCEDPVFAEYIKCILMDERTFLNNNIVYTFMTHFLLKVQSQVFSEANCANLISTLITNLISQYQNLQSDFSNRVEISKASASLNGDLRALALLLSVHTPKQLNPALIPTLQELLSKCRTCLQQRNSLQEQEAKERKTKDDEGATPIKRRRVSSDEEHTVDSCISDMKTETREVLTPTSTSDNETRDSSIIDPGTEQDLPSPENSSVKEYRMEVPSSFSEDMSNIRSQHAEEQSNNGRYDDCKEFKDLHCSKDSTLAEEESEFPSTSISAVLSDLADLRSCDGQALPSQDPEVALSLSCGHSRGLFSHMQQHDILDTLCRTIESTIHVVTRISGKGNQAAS
Procedure, shortened: (§1)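 HEK293T lysate in Tris/CHAPS/IGEPAL buffer with protease inhibitors (495 µg per sample) was given fragment at 200 µM or vehicle for 3 h, in triplicate. It then received Biotin-Ahx-Ub-VS at 0.5 µM final for 1 h. Labelled DUBs were NeutrAvidin-enriched, digested with LysC and trypsin, and run by diaPASEF LC-MS/MS. Values are average log2 fragment/vehicle ratios by unpaired t-test on global-median-normalised Spectronaut quantities of proteins with ≥2 unique peptides.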

USP36 = molecular target: T1, USP36 (UniProt Q9P275)
T1 sequence (whole entry): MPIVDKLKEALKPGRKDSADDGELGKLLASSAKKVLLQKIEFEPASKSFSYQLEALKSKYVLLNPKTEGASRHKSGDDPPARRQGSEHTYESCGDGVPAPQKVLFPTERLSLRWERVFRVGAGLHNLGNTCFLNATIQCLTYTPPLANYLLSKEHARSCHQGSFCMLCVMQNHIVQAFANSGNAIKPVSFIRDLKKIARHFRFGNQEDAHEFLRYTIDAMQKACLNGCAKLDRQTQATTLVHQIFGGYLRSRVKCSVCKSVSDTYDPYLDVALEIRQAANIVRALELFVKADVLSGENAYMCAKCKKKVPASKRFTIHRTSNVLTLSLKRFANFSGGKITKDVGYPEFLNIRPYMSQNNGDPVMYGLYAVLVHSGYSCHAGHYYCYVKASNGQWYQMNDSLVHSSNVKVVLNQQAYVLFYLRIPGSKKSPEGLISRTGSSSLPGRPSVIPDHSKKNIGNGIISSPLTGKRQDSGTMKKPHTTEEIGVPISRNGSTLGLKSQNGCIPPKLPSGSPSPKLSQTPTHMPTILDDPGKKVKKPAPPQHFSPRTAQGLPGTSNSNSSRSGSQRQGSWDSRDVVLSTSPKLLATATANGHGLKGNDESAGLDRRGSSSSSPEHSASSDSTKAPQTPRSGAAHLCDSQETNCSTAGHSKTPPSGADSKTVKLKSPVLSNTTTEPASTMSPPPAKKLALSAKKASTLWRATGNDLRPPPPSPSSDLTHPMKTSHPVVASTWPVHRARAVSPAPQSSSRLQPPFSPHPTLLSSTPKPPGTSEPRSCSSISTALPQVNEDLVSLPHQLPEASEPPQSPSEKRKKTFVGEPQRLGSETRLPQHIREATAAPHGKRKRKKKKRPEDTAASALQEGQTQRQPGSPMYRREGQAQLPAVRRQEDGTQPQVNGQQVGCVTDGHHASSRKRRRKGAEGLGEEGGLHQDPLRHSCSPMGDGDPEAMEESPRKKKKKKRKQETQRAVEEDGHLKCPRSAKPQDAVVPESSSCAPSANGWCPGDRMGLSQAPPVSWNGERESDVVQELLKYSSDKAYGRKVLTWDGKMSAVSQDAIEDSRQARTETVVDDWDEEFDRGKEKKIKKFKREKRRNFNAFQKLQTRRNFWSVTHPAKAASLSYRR
Procedure, shortened: as §1

USP38 = molecular target: T2, USP38 (UniProt Q8NB14)
T2 sequence (whole entry): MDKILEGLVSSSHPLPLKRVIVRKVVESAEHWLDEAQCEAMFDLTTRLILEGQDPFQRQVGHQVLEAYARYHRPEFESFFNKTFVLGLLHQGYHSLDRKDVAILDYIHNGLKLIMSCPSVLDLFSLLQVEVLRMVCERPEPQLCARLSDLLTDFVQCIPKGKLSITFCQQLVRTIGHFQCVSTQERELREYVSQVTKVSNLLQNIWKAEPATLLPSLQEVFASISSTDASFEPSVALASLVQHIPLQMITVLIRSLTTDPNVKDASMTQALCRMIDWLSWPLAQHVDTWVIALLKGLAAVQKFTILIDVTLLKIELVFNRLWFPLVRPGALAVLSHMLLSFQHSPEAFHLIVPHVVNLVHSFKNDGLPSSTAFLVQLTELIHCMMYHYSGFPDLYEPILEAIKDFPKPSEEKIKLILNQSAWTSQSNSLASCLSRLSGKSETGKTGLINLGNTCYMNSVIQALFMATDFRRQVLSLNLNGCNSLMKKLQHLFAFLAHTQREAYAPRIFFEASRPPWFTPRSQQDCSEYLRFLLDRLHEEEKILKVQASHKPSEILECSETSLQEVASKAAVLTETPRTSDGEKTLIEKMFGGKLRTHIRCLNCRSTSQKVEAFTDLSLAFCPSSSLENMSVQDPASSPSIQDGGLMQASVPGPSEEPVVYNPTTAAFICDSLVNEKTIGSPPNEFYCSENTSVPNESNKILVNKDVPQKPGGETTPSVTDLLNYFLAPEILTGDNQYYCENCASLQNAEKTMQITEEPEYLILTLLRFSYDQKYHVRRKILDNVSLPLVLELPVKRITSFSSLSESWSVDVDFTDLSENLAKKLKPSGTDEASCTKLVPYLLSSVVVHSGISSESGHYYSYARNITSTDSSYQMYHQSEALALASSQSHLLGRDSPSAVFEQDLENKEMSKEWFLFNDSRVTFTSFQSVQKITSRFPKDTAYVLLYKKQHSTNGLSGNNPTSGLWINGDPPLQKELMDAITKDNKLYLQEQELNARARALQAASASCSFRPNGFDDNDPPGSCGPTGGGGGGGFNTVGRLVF
Procedure, shortened: as §1

USP39 = molecular target: T3, USP39 (UniProt Q53GS9)
T3 sequence (whole entry): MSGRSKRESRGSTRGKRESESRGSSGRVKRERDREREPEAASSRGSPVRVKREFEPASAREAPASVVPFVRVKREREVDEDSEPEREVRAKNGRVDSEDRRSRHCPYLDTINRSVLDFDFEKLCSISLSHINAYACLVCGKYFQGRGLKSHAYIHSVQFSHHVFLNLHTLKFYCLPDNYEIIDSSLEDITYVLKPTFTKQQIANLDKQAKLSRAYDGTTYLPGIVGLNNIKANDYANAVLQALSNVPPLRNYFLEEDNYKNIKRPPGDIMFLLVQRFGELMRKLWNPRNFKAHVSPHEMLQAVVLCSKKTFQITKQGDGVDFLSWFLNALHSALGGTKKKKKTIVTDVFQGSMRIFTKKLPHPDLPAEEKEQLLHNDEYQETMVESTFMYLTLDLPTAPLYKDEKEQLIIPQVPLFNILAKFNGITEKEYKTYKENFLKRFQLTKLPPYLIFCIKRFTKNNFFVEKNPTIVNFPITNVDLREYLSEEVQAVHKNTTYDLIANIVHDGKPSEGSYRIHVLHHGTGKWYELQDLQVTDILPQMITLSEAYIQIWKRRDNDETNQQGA
Procedure, shortened: as §1

USP4 = molecular target: T4, USP4 (UniProt Q13107)
T4 sequence (whole entry): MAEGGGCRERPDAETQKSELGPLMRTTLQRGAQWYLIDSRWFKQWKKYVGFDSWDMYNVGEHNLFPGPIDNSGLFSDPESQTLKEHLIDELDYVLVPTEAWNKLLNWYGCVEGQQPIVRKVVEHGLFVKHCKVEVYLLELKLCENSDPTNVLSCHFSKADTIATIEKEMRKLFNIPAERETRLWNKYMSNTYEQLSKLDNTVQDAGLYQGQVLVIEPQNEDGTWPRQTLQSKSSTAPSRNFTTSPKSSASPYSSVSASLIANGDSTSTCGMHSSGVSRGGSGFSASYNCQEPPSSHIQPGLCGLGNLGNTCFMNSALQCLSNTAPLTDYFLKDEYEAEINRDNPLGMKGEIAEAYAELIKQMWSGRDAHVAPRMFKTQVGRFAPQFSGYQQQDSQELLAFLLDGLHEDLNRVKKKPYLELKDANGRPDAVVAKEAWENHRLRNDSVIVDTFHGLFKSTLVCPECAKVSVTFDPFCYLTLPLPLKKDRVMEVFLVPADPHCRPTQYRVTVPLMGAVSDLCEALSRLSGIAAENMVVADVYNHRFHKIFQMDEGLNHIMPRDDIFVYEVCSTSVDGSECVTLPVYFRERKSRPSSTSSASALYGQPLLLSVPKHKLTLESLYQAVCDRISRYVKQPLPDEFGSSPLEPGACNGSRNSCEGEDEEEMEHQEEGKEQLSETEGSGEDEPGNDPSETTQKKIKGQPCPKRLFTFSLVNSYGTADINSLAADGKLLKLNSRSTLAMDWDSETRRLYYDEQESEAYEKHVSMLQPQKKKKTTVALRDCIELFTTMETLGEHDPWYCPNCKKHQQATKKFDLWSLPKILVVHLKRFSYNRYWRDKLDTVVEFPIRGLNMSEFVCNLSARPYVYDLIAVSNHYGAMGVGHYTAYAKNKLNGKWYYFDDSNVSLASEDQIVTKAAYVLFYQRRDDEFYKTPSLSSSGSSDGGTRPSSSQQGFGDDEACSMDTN
Procedure, shortened: as §1

Measured: log2 ratio of Biotin-Ahx-Ub-VS probe labelling

Cc1ccc(C)c(Oc2ccc(CNC(=O)CCl)cn2)c1.Cl
inactive: USP34 -0.224 | USP36 -0.158 | USP38 -0.222 | USP39 0.00552 | USP4 -0.39
